# Shown are actives, neighbours in structure and some others; about 9.9% of the full set was active somewhere.
# SW480 rerep = induces DNA re-replication in SW480 colon adenocarcinoma cells; SW480 DNA re-replication, Hoechst DNA content imaging, 48 h; Potency, µM (doses to about 46.1 µM), most hits filed as activators; 1.8% of 340,000 active; also: nearly all actives have a fitted effect of over 55% in size
#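 Image-based DNA-content assay: after two days of treatment, nuclei were labelled with the DNA dye Hoechst and imaged, and hits were compounds raising the count of nuclei showing high fluorescence intensity.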
# IL-1B inflam inh = inhibitors of inflammasome signaling (IL-1 beta secretion); 4.7% of 360,000 active; THP-1 LPS/ATP IL-1B secretion, AlphaLISA, 16 h; stronger effect = lower value; AID 743279; activity change, % at 57.5 µM; in the data active = activity change below about -50%; inconclusive = mostly about -30% to -49%
#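 Secreted IL-1B measured by AlphaLISA bead assay after 16 h compound exposure of THP-1 cells; compounds (final up to 57.5 uM) added 1 h before LPS (250 ng/mL) and ATP (1.25 mM) stimulation; lower signal means less secretion.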
# KB-V1 cytotox = KB-V1 MDR subline cytotoxicity; Potency, µM (top dose mostly 46.1 µM), usual class: cytotoxic; KB-V1 MDR cells viability, CellTiter-Glo, 72 h; 3.4% of 400,000 active; also: nearly all actives have a fitted effect of over 60% in size
#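 KB-V1, DMEM (no phenol red) + 10% FBS; cpd pin-transferred, titration series; 72 h, 37 degrees C; CellTiter-Glo, luminescence. Data normalized, curve-fit.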
# KB-3-1 cytotox = kills parental KB-3-1 adenocarcinoma cells; Potency, µM (top dose mostly 46.1 µM), most hits filed as cytotoxic; KB-3-1 viability, CellTiter-Glo ATP luminescence, 72 h; 1.4% of 400,000 active; also: nearly all actives have a fitted effect of over 60% in size
#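 Cytotoxicity in the drug-sensitive parental line KB-3-1 was scored as loss of CellTiter-Glo luminescence following 72 h incubation with compound. Values come from curve fitting of normalized concentration-response data.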
# MCF10A rerep = inducers of DNA re-replication in MCF 10A breast cells | Potency, µM (series often up to 46.1 µM), most hits filed as activators | MCF 10A DNA re-replication, Hoechst nuclear intensity, 48 h | 2.9% of 350,000 active; also: nearly all actives have a fitted effect of over 50% in size
# Numbers stand for hits; i = inactive; ? = inconclusive; nt = not tested or not shown; [ ] = dose if it differs, or a comment. Unless noted, calls follow the shape of the dose curve; as a rule, active = well fitted curve in the direction sought with a large enough effect; inconclusive = small, poorly fitted or top-dose-only effect, or another doubt; inactive = no such curve, though single readings can be large; an effect the other way counts as inactive or inconclusive.
SMILES,SW480 rerep,IL-1B inflam inh,KB-V1 cytotox,KB-3-1 cytotox,MCF10A rerep
O=C(O)c1ccc(-c2cccc(Cl)c2)o1,i,i,i,i,i
CCOC(=O)C1=C(C)N(c2ccc(OC)cc2)C(=O)/C1=C\c1ccc(O)c(OCC)c1,i,i,i,i,?
COc1ccc(/C=C/c2c([N+](=O)[O-])c(=O)n(C)c(=O)n2C)cc1O,?,-83,?,?,i
Cc1ccccc1NC(=O)CSc1nc(Nc2ccccc2)nc(N2CCOCC2)n1,?,i,i,i,i
COC(=O)Cn1cc(C(=O)C2CC2)c2ccccc21,i,-89,i,i,i
Cn1c2cc(S(C)=O)sc2c2cnn(Cc3cccc(O)c3)c(=O)c21 (stereo not drawn),nt,nt,i,i,nt
Cc1ccc(NC(=O)CSc2nc3ccccc3c(=O)n2CCCC(=O)N2CCCC2)cc1,?,i,?,6.3µM,i
COc1ccc(C(=O)Cn2c(C)nc([N+](=O)[O-])c2Br)cc1,i,nt,i,?,?
C[C@@H]1CN([C@H](C)CO)C(=O)c2cccc(NC(=O)Nc3ccc(F)cc3)c2O[C@H]1CN(C)C(=O)Nc1ccc(C(F)(F)F)cc1,i,-70.2,?,?,i
COC(=O)/C(C#N)=C(/Nc1ccc(F)c(Cl)c1)C(F)(F)F,i,i,i,i,?
COC(=O)c1ccc(C)c(-n2c(C)cc(C=O)c2C)c1,i,i,i,i,i
Cc1cccc(CC(=O)NCCS(=O)(=O)N2CCN(c3ccccc3)CC2)c1,nt,i,i,i,nt
Cn1cc(CN2CCCC(C(=O)Nc3cccc(-c4cc5ccccc5[nH]4)c3)C2)cn1 (stereo not drawn),?,-91.6,i,?,?
CCOc1ccc(C(C)NC(=O)c2ccccc2F)cc1 (stereo not drawn),i,i,16.4µM,i,i
C=CCNc1nc(C)c(C(C)=O)cc1C#N,i,i,i,i,i
Nc1nc(N)c2nc(CNc3ccc(C(=O)NC(CCC(=O)O)C(=O)O)cc3)cnc2n1 (stereo not drawn),i,nt,i,i,i
Cc1ccn2c(NC3CCCC3)c(-c3cccs3)nc2c1,?,i,?,i,?
O=C(Nc1nc2ccc(F)cc2s1)c1cccc(S(=O)(=O)N2CCc3ccccc32)c1,i,i,2.91µM,?,i
COc1ccc(N2CCN(c3ncnc4scc(-c5ccc(C)cc5)c34)CC2)cc1,?,i,?,?,23µM
COc1ccc(CSc2nc(C)cc(=O)[nH]2)cc1Br,i,i,18.4µM,i,i
CCOC(=O)c1ccc(N2C(=O)C(CC(N)=O)N(CCc3ccc(OC)c(OC)c3)C2=S)cc1 (stereo not drawn),i,i,i,i,i
CCN1CCN(c2cc(C)c3cc(NC(=S)N4CCN(c5ccccc5)CC4)ccc3n2)CC1,18µM,i,i,i,21µM
CCN(CC)c1ccc2cc(S(=O)(=O)c3ccc(Cl)cc3)c(=O)oc2c1,18µM,i,i,i,?
COc1cc(C(=O)Nc2nnc(CC(C)(C)C)s2)c([N+](=O)[O-])cc1OC,i,i,21µM,i,i
CCn1c(COc2ccccc2C)nnc1SCC(=O)OC,i,i,i,i,i
SMILES,SW480 rerep,IL-1B inflam inh,KB-V1 cytotox,KB-3-1 cytotox,MCF10A rerep
COc1ccc(-c2n[nH]c(C(F)(F)F)c2-c2cc3ccccc3o2)c(O)c1,i,-54,18µM,i,i
CCOC(=O)C(C(=O)Nc1ccccc1)C1CCCCC1 (stereo not drawn),i,i,i,i,i
CC1=CC(=O)C(Sc2ccc(C)cc2)=CC1=O,nt,-78,i,?,nt
OC(COCC(F)(F)C(F)(F)C(F)(F)C(F)F)Cn1c2ccc(Cl)cc2c2cc(Cl)ccc21 (stereo not drawn),?,-97.4,18.4µM,?,i
COc1ccc(C(=O)On2c(-c3ccc(Br)cc3)nc3ccccc3c2=O)cc1,?,?,?,?,9.2µM
Cc1cc(C)n2nc(C(=O)Nc3cccc(S(=O)(=O)N(C)c4ccccc4)c3)nc2n1,i,i,i,i,i
CCN(CC)c1ccc(/C=C2\C=Cc3ccccc32)cc1,nt,nt,i,?,nt
CN(CC(=O)Nc1ccccc1Br)C(=O)Cn1[nH]c(=O)c2ccccc2c1=O,i,i,?,i,i
CC1(C(=O)NCc2ccccc2)Cc2c(-c3cccc(C(N)=O)c3)ccnc2O1 (stereo not drawn),nt,i,i,6.51µM,nt
COCC(C)N1CCC(n2nccc2NC(=O)CCCc2ccccc2)CC1 (stereo not drawn),i,i,i,i,i
C[C@@H]1CCCCO[C@@H](CN(C)Cc2ccncc2)[C@@H](C)CN([C@H](C)CO)C(=O)c2cc(NC(=O)c3ccccc3)ccc2O1,nt,i,i,i,nt

# Screens from PubChem BioAssay.
